Among the test systems are NCI-H23 lung; NCI-H226 lung; NCI-H322M lung; HOP-62 NSCLC; NCI-H460 lung; HOP-92 NSCLC; NCI-H522 lung; A549/ATCC NSCLC; 786-0 renal; COLO 205 colon.
Common to all, as to test: NCI-60 one-dose screen, 48 h (100 = growth as untreated, 0 = no growth, -100 = all killed)
Common to all, as to conditions: 10 µM unless noted

Compounds without any hit were thinned out: in the full panel of roughly 83,000, 20% have a hit.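 Treatment: one concentration, 48 hours, 96-well format. Scoring: percent growth, with anything below 10 considered active.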 Values without a mark were called inactive. Activity calls are given as the source filed them.

Turning to `Nc1ccc(S(=O)(=O)O)c2ccc(N=Nc3ccc(N=Nc4ccc(S(=O)(=O)O)cc4)c4ccccc34)c(O)c12`, the growth in the experiment on NCI-H23 lung is 98%; in the experiment with NCI-H226 lung it was 92.1%; in the experiment on NCI-H322M lung, 94.7%; with HOP-62 NSCLC, 112%; in the experiment with NCI-H460 lung, 101%; in the experiment on HOP-92 NSCLC, 102%. Besides, the growth was 89.4% in the experiment on NCI-H522 lung, 99.8% with A549/ATCC NSCLC, 102% with 786-0 renal and 105% in the experiment on COLO 205 colon.
Take `CCCCCCCCCCCCC[N+](C)(C)Cc1ccccc1`: the growth in the experiment on NCI-H23 lung is -22.8% (active); in the experiment on NCI-H226 lung, -8.07% (active); in the experiment on NCI-H322M lung, 82.5%; with HOP-62 NSCLC, -73.1% (active); in the experiment with NCI-H460 lung it was 0.965% (active); in the experiment with HOP-92 NSCLC it was -64.3% (active). The growth was -60.1% (active) in the experiment on NCI-H522 lung, 40.5% with A549/ATCC NSCLC, -56.1% (active) in the experiment with 786-0 renal and -91.8% (active) in the experiment on COLO 205 colon.
Take `CCOC(=O)c1sc2nc(-c3cccc(O)c3)nc(N3CCOCC3)c2c1C`: the growth was 69.3% in the experiment with NCI-H23 lung; 82.8% with NCI-H226 lung; 70.7% in the experiment on NCI-H322M lung; 68.5% in the experiment on HOP-62 NSCLC; 68.2% with NCI-H460 lung; 30.8% in the experiment with HOP-92 NSCLC. For the same compound, the growth with NCI-H522 lung is 46.1%; in the experiment on A549/ATCC NSCLC, 47.4%; in the experiment on 786-0 renal, 67.7%; with COLO 205 colon it was 105%.
Consider `N#CCCN=Nc1c(O)[nH]c2ccc(F)cc12`, for which the growth is 96.3% in the experiment with NCI-H23 lung; 96.1% with NCI-H226 lung; 103% in the experiment on NCI-H322M lung; 98.6% in the experiment with HOP-62 NSCLC; 101% with NCI-H460 lung; 101% in the experiment with HOP-92 NSCLC. Besides, the growth in the experiment with NCI-H522 lung was 85%; with A549/ATCC NSCLC, 111%; with 786-0 renal it was 94.1%; with COLO 205 colon it was 118%.
As for `COc1nc2c(c(=O)n1C)CN(Cc1ccccc1)C=N2`, the growth in the experiment on NCI-H23 lung is 103%; in the experiment with NCI-H226 lung, 109%; in the experiment on NCI-H322M lung, 128%; with HOP-62 NSCLC, 94.2%; in the experiment on NCI-H460 lung, 116%; with HOP-92 NSCLC, 21.2%. In addition, the growth is 95.1% in the experiment with NCI-H522 lung, 87.6% in the experiment with A549/ATCC NSCLC, 103% with 786-0 renal and 107% in the experiment on COLO 205 colon.
`Cn1cc(-c2nonc2-c2c[nH]c3ccccc23)c2cccnc21`: the growth is 54.4% in the experiment with NCI-H23 lung; 30.2% with NCI-H226 lung; 88.6% in the experiment with NCI-H322M lung; 36.5% in the experiment with HOP-62 NSCLC; 21.6% in the experiment with NCI-H460 lung; 62.2% in the experiment on HOP-92 NSCLC. Moreover, the growth in the experiment on NCI-H522 lung was 18.4%; in the experiment on A549/ATCC NSCLC, 36.2%; with 786-0 renal, 65.8%; in the experiment with COLO 205 colon, 37.6%.
On to `Cc1cn2c(/C=C3/C(=O)Nc4c3ccc3ccccc43)c(C(F)(F)F)nc2s1`, for which the growth was 39.5% in the experiment on NCI-H23 lung; 53.5% in the experiment on NCI-H226 lung; 43.2% with NCI-H322M lung; 27.2% with HOP-62 NSCLC; 9.31% (active) in the experiment with NCI-H460 lung; 20.8% in the experiment on HOP-92 NSCLC. Moreover, the growth is 5.27% (active) in the experiment on NCI-H522 lung, 20.1% in the experiment with A549/ATCC NSCLC, 24.8% in the experiment with 786-0 renal and -49.4% (active) in the experiment on COLO 205 colon.
With `O=C1CC[C@H](c2ccc(O)c3c2C(=O)[C@@H]2O[C@@H]2C3=O)c2cccc(O)c21`, the growth in the experiment on NCI-H23 lung was 94.4%; with NCI-H226 lung, -14.6% (active); in the experiment on NCI-H322M lung, 98%; in the experiment on HOP-62 NSCLC, 79%; with NCI-H460 lung, 97.1%; in the experiment with HOP-92 NSCLC, 38.4%. The growth is -29.4% (active) with NCI-H522 lung, 87.2% in the experiment with A549/ATCC NSCLC, 44.8% in the experiment with 786-0 renal and -34.6% (active) with COLO 205 colon.
Consider `COc1ccc(C2CC(c3ccc4ccccc4c3)=NN2/C=C2\SC(=S)N(NC(=O)Cc3ccccc3Nc3c(Cl)cccc3Cl)C2=O)cc1` (stereo not given), for which the growth was 40.5% in the experiment on NCI-H23 lung; 45.9% in the experiment with NCI-H226 lung; 42.8% in the experiment on NCI-H322M lung; 23.7% in the experiment with HOP-62 NSCLC; 9.42% (active) with NCI-H460 lung; 38.5% with HOP-92 NSCLC. Besides, the growth in the experiment on NCI-H522 lung is -15.4% (active); in the experiment on A549/ATCC NSCLC, 23.6%; in the experiment with 786-0 renal it was 13.8%; with COLO 205 colon it was 55.6%.
On to `Clc1ccc2nc3nc4ccc[nH]c4cc3c2c1`, for which the growth with NCI-H23 lung was 73.7%; in the experiment with NCI-H226 lung, 83.8%; with NCI-H322M lung it was 65.1%; with HOP-62 NSCLC, 89.7%; in the experiment on NCI-H460 lung it was 54.4%; with HOP-92 NSCLC, 105%. Further, the growth with NCI-H522 lung is 81.1%; with A549/ATCC NSCLC, 79.2%; with 786-0 renal, 105%; with COLO 205 colon, 98.9%.
As for `N#Cc1c(-c2ccc(Cl)cc2)nc(NN=Cc2ccco2)nc1N1CCOCC1`, the growth is 70.8% with NCI-H23 lung; 70.8% in the experiment on NCI-H226 lung; 69.4% with NCI-H322M lung; 66.4% in the experiment with HOP-62 NSCLC; 68.2% in the experiment on NCI-H460 lung; 40.6% in the experiment on HOP-92 NSCLC. For the same compound, the growth in the experiment with NCI-H522 lung was 62.3%; in the experiment with A549/ATCC NSCLC, 78.9%; with 786-0 renal, 74%; in the experiment on COLO 205 colon it was 75.2%.
With `C=C(C)C1CC(O)C2(C)CCCC3C2C1CC(C)C3(C)CC/C(C)=C/C(O)C1CCC(=O)c2c(OC)cc(OC)cc21` (stereo not given), the growth in the experiment with NCI-H23 lung was 48.9%; with NCI-H226 lung it was 71.2%; in the experiment with NCI-H322M lung, 78.9%; in the experiment on HOP-62 NSCLC it was 46.7%; in the experiment on NCI-H460 lung it was 14.7%; in the experiment with HOP-92 NSCLC, 58.5%. The growth in the experiment on NCI-H522 lung is 53.6%; with A549/ATCC NSCLC, 30.8%; in the experiment on 786-0 renal, 58%; in the experiment with COLO 205 colon it was 40.8%.
As to `COc1ccc(Nc2cc(C)nc(N3CCN(c4ccnc5cc(Cl)ccc45)CC3)n2)cc1`, the growth with NCI-H23 lung was 41.2%; with NCI-H226 lung it was 60.6%; in the experiment on NCI-H322M lung, 26.9%; in the experiment with HOP-62 NSCLC it was 36.7%; with NCI-H460 lung, 18.5%; in the experiment with HOP-92 NSCLC it was 25.3%. Also, the growth was 38% with NCI-H522 lung, 26.3% in the experiment with A549/ATCC NSCLC, 29.1% with 786-0 renal and 8.4% (active) in the experiment with COLO 205 colon.
